Assay outcomes as filed in PubChem BioAssay.
Hits are enriched below; roughly 3.7% of the tested compounds scored in any of these assays.
ELG1 DNA repair = inhibitors of ELG1-dependent DNA repair in HEK293T cells | HEK293T ELG1-luciferase reporter, luminescence, 16 h; DNA damage induced by 5-fluorouridine | Potency, µM (highest dose often 46.1 µM), hits mostly inhibitors | actives 2.3% (n = 330,000); note: nearly all actives have a fitted effect of over 55% in size
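5-Fluorouridine DNA damage + compound/DMSO, 2,000 cells/well, 16 h, 37 °C/5% CO2. ONE-Glo, 30 min RT, luminescence. Readout = decrease in reporter signal.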
Nrf2 block = Nrf2 pathway inhibition; AID 504444; Potency, µM (doses to about 46 µM), most hits filed as inhibitors; actives 2.1% (n = 360,000); A549 ARE-Fluc reporter, luciferase luminescence, 18-24 h; note: nearly all actives have a fitted effect of over 60% in size
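A549 ARE_Fluc cells (5000/well, 5% FBS OPTI-MEM) pre-incubated 2 h, then treated with compounds 18-24 h at 37C/5% CO2 in concentration-response. CellTiter-Fluor viability read first; BugLite luciferase luminescence after 15 min at room temperature gives Nrf2 activity.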
Nrf2 activator = activators of Nrf2 (ARE) signaling; actives 0.31% (n = 410,000); AID 624171; AREc32 ARE-luciferase reporter (MCF7-derived line), luminescence, 24 h; Potency, µM (highest dose often 46.1 µM), hits mostly activators; note: nearly all actives have a fitted effect of over 65% in size
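AREc32 cells carrying an ARE-driven firefly luciferase reporter were seeded at 1000 cells/well in OPTI-MEM with 5% FBS, then exposed to compound for 24 hr at 37 deg C. Luminescence was read with Steady-Glo after 30 min at RT.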
A549 viability = kills or reduces viability of A549 cells in Nrf2 counter-screen. AID 504648. A549 ARE-Fluc cells, CellTiter-Fluor viability, 18-24 h. Potency, µM (series often up to 46 µM), actives largely listed as inhibitors. actives 0.16% (n = 390,000)
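Cytotoxicity counterscreen: CellTiter-Fluor fluorescence was measured in A549 ARE_Fluc cells after 18-24 h of compound exposure in a concentration series. The subsequent BugLite luminescent read reports ARE-luciferase activity.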
Each line names hits and unclear results; the compound was inactive in the other large screens. Calls come from the whole dose curve; as a rule, active = well fitted curve in the direction sought with a large enough effect; inconclusive = small, poorly fitted or top-dose-only effect, or another doubt; inactive = no such curve, though single readings can be large; an effect the other way counts as inactive or inconclusive.

O=C(CN1CCN(c2ccccc2O)CC1)Nc1ccccc1C(=O)NCCc1ccccc1	ELG1 DNA repair inconclusive
CCc1ccc(NC(=O)c2ccc3c(=O)n4c(nc3c2)CCCCC4)cc1	ELG1 DNA repair inconclusive, Nrf2 block inconclusive
COc1ccc(/C=N/n2c(SC)nnc2-c2ccccc2)cc1C	none (no result: ELG1 DNA repair)
O=C(Nc1ccc(S(=O)(=O)N2CCCCC2)cc1)C1CC(=O)N(c2ccc(Cl)cc2)C1 (configuration not stated)	Nrf2 block 23µM, A549 viability inconclusive
O=C(c1ccc2c(=O)n(Cc3ccco3)c(=S)[nH]c2c1)N1CCN(Cc2ccc3c(c2)OCO3)CC1	Nrf2 block 16.4µM, A549 viability inconclusive (no result: ELG1 DNA repair, Nrf2 activator)
Clc1ccccc1-c1ncc(-c2ccccc2)o1	ELG1 DNA repair inconclusive, Nrf2 block inconclusive, Nrf2 activator 10µM
COC(=O)c1cc(=O)n(CCc2ccc(OC)c(OC)c2)c(=Nc2ccc(F)c(Cl)c2)s1	ELG1 DNA repair 14.6µM, Nrf2 block 23.1µM, A549 viability inconclusive
Cc1ccc(S(=O)(=O)N2CC3CCCC2C3)cc1 (configuration not stated)	none
COc1ccc(N2CCN(CC(=O)Nc3ccccc3C(=O)NCc3ccccc3)CC2)cc1	ELG1 DNA repair 7.1µM, Nrf2 block inconclusive
O=C1c2ccccc2-c2onc3c(NCCO)cc(NC4CCCCC4)c1c23	Nrf2 block 21µM, A549 viability inconclusive (no result: ELG1 DNA repair)
CCOC(=O)CSc1nc2ccsc2c(=O)n1C1CCN(C(=O)OCC)CC1	ELG1 DNA repair inconclusive
COc1ccccc1NC(=O)CSc1nnc(Cc2ccccc2)o1	A549 viability inconclusive (no result: ELG1 DNA repair)
Cc1ccccc1S(=O)(=O)Cc1ccc(C(=O)NC2CC2)o1	Nrf2 block 20.6µM, A549 viability inconclusive
COc1ccc(Cn2c3nc4ccccc4nc3c3c(=O)n(Cc4ccco4)c(C)nc32)cc1	none (no result: Nrf2 block, Nrf2 activator, A549 viability)
COc1ccc(CNC(=S)NC2CCCC2)cc1	none
Cc1cc(S(=O)(=O)Nc2nc(CN3CCOCC3)nc3sc4c(c23)CCC4)cc(C)c1C	none
CC1CCN(S(=O)(=O)c2ccc(N3CCCCS3(=O)=O)cc2)CC1	none (no result: ELG1 DNA repair, Nrf2 block)
COc1cccc(N2CCN(C(=O)C3CCCN(S(=O)(=O)c4cccc5nsnc45)C3)CC2)c1 (configuration not stated)	Nrf2 block 16µM (no result: ELG1 DNA repair)
Cc1ccccc1-c1nc(CS(=O)(=O)CC(=O)NCCCc2ccccc2)c(C)o1	Nrf2 block 21µM, A549 viability inconclusive (no result: ELG1 DNA repair)
Cc1cccc(CNc2ncnc3ccc(-c4ccoc4)cc23)c1	ELG1 DNA repair inconclusive, Nrf2 block 18.4µM
CN(C)c1nc(N2CCOCC2)nc(N(c2ccccc2)c2ccccc2)n1	ELG1 DNA repair inconclusive
Cc1cccc(N2CCN(C(=O)CCN3C(=S)NC(C)(C)CC3C)CC2)c1C (configuration not stated)	ELG1 DNA repair inconclusive
CC(=O)Nc1ccc(NC(=O)CSc2ccc3nnc(CCNS(=O)(=O)c4ccc(C)cc4)n3n2)cc1	none
O=C(CCCCn1c(=O)c2ccccc2n(CC(=O)Nc2ccc(F)cc2)c1=O)NCc1ccco1	ELG1 DNA repair 20.6µM (no result: Nrf2 block)
COc1ccccc1Oc1ncnc2sccc12	none
CC1(c2nnc(-c3ccncc3)o2)CC(c2ccc([N+](=O)[O-])cc2)=NO1 (configuration not stated)	ELG1 DNA repair 20.6µM, Nrf2 block 11.6µM
COc1ccc(NC(=O)N(Cc2cc3cc(OC)c(OC)cc3[nH]c2=O)CC2CCCO2)cc1 (configuration not stated)	ELG1 DNA repair inconclusive
N#Cc1ccc(Oc2ncccn2)cc1	none (no result: ELG1 DNA repair)
Cc1cc(NC(=O)c2ccccc2F)n(-c2nc3ccccc3[nH]2)n1	ELG1 DNA repair 16.4µM
COCCCn1cc(C(=O)c2cc(OC)ccc2OCC(=O)N2CCCCC2C)cc(C#N)c1=O (configuration not stated)	none
CSCCC(NS(=O)(=O)c1ccc(Cl)cc1)C(=O)OCC(=O)c1c(C)[nH]c2ccccc12 (configuration not stated)	ELG1 DNA repair inconclusive, Nrf2 block 18.4µM, A549 viability inconclusive
CCCc1nc2c(=O)n(C)c(=O)nc-2n(C)n1	ELG1 DNA repair 4.6µM, Nrf2 block 23µM, A549 viability 6.5µM
Cc1cc(S(=O)(=O)N2CCCOC2CNC(=O)C(=O)NCCCN2CCOCC2)ccc1F (configuration not stated)	none
COc1ccc2nc(NC(=O)C3CCCN(S(=O)(=O)c4cccc5nonc45)C3)sc2c1 (configuration not stated)	ELG1 DNA repair 26µM
COc1cc(NC(=O)c2ccco2)c(OC)cc1NC(=O)CCC(=O)Nc1cc(C)cc(C)c1	ELG1 DNA repair 20.6µM
Cc1ccc(S(=O)(=O)CCC(=O)OCc2nnc(-c3ccccc3)o2)cc1	none
CCOC(=O)c1cc(-c2ccc(C)cc2)n(CCC(=O)Nc2ccc(C(C)C)cc2)c1C	Nrf2 block inconclusive (no result: ELG1 DNA repair)
Cc1cc(C(=O)Nc2ccncc2)c2ccccc2n1	ELG1 DNA repair 23µM
CCn1c(N)nc2c1c(=O)n(C)c(=O)n2C	none
O=C(N/N=C/c1cc(Br)cc([N+](=O)[O-])c1O)c1ccc(NC(=O)c2ccc(F)cc2)cc1	ELG1 DNA repair 13µM, Nrf2 block inconclusive
Cc1nc(-c2coc3cc(O)c(C)cc3c2=O)cs1	ELG1 DNA repair inconclusive, Nrf2 block 10.3µM
Cn1cc2ccc(-c3ccc4ncnc(NCc5cccs5)c4c3)cc2n1	Nrf2 block inconclusive (no result: ELG1 DNA repair, Nrf2 activator)
Cc1ccc(S(N)(=O)=O)cc1NC(=O)/C=C/c1cccs1	Nrf2 activator 13µM (no result: Nrf2 block)
O=C1c2cccc3c([N+](=O)[O-])ccc(c23)C(=O)N1O	Nrf2 block inconclusive, Nrf2 activator 13µM
O=C(C1CCC(Cn2c(=S)[nH]c3ccccc3c2=O)CC1)N1CCN(c2ccccc2)CC1 (configuration not stated)	Nrf2 block inconclusive (no result: ELG1 DNA repair)
C=CCNc1nc2c(c(=O)n(C)c(=O)n2C)n1CCCCCC	Nrf2 block 4.1µM
O=C(/C=C1\NC2(CCCC2)Cc2ccccc21)C(=O)N/N=C/c1ccc(O)c(O)c1	ELG1 DNA repair 23µM
C/C(=N\Nc1nccnc1Cl)c1ccc(Cl)c(Cl)c1	Nrf2 block inconclusive, Nrf2 activator 14.1µM
CCOCCCn1c(SCC(=O)NCc2ccco2)nc2c(sc3ccccc32)c1=O	ELG1 DNA repair 16.4µM, A549 viability inconclusive
CC(=O)Nc1ccc(CC(=O)NCCC(c2ccccc2)c2ccccc2)cc1	Nrf2 block inconclusive
